Most compounds without a hit are left out; they make up all but 19% or so of the library.
Pf growth 96h: P. falciparum growth inhibition at 96 hours | P. falciparum luciferase reporter growth, 96 h | Potency, µM (highest dose often 28.7 µM), inactives show top-dose activity change, negative = inhibition, usual class: inhibitors | actives 6.9% (n = 320,000) | AID 504834; further: potency means the concentration at half of the fitted maximal effect; on the % scale 0 is the no-effect control and ±100 the full control effect
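Luminescence readout: decreased luciferase signal marks inhibited growth of reporter-expressing P. falciparum in infected red cells (2% hematocrit, 0.05% parasitemia final), exposed to compound two generations (96 h, 37 C, 5% CO2).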
Lassa entry inh: Lassa virus entry inhibition. Lassa virus pseudotype entry inhibition, cell reporter. Potency, µM (doses to about 37.9 µM), for the others: top-dose activity change, negative = inhibition, most hits filed as inhibitors. actives 1.2% (n = 300,000); calls by dose curve; tested in HEK293 cells; further: potency means the concentration at half of the fitted maximal effect; on the % scale 0 is the no-effect control and ±100 the full control effect; nearly all actives have a fitted effect of over 50% in size
Pf growth 48h: inhibits P. falciparum growth in the first generation, 48 h; P. falciparum luciferase growth in erythrocytes, 48 h; Potency, µM (series often up to 28.7 µM), for inactives: at the top dose activity change, negative = inhibition, most hits filed as inhibitors; actives 5.9% (n = 310,000); further: potency means the concentration at half of the fitted maximal effect; on the % scale 0 is the no-effect control and ±100 the full control effect
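Growth was read as firefly luciferase luminescence after a 48 h, 37 C, 5% CO2 exposure of compounds to reporter-bearing P. falciparum cultures (0.1% parasitemia, 2% hematocrit final) in Albumax-supplemented RPMI 1640.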
Shiga inhibitor: Shiga toxin inhibition; Vero cells, Shiga toxin protein synthesis inhibition reporter; inhibition, % at 38.7 µM; actives 9.2% (n = 290,000); in the data active means inhibition mostly above about 28%, no sharp cut-off; inactive means mostly below about 43%; further: 0% is about no effect
Marburg entry inh: Marburg virus entry inhibition | Potency, µM (top dose mostly 37.8 µM), for the others: at the top dose activity change, negative = inhibition, most hits filed as inhibitors | AID 540276 | Marburg virus pseudotyped entry inhibition, cell reporter | actives 1.8% (n = 300,000); calls by dose curve; tested in HEK293 cells; further: potency means the concentration at half of the fitted maximal effect; on the % scale 0 is the no-effect control and ±100 the full control effect
Cycloheximide cs: counter-screen for Shiga toxin inhibitors: cycloheximide protein synthesis inhibition; cell reporter, cycloheximide protein synthesis inhibition counterscreen; AID 2314; actives 12% (n = 300,000); max response, %; in the data active means max response mostly above about 13%, no sharp cut-off; inactive means mostly below about 14%; further: read at 38.3 µM for the half of the compounds with a filed dose; 0% is about no effect
Starred values were filed as active, the others as inactive; ? = inconclusive; / = no result given; [ ] = another dose, or the depositor's remark. Unless noted, the call rests on the fitted dose curve; in most records, active means well fitted inhibition curve with a large enough effect; inconclusive means small, poorly fitted or top-dose-only effect, or another doubt; inactive means no such curve, though single readings can be large or run the other way.

SMILES	Pf growth 96h	Lassa entry inh	Pf growth 48h	Shiga inhibitor	Marburg entry inh	Cycloheximide cs
COc1ccccc1-c1nc(-c2ccccn2)no1	3%	/	/	-5	/	14
Cc1cc(N2CCCCC2)nc2ccc(NC(=O)/C=C/c3ccccc3Cl)cc12	/	-15%[46.1 µM]	/	/	0%[46.1 µM]	/
CCCCn1c(SCC(=O)Nc2ccc(OC)cc2)nc2ccc(N3CCOCC3)cc2c1=O	?	-8%	?	12	?	4
Cc1nc(-c2ccc(Cl)cc2)sc1C1(C)CC(c2cccc(F)c2)=NO1 (stereo not drawn)	65%	/	77%	52*	/	28*
CCN(CC)S(=O)(=O)c1cc(NC(=O)C(C)OC(=O)c2[nH]c(C)c(C(C)=O)c2C)ccc1C (stereo not drawn)	?	?	3.7µM*	-6	?	2
O=C(/C=C/c1ccccc1[N+](=O)[O-])NCCc1ccc(F)cc1	37%	/	-6%[5.75 µM]	69	/	24*
CC(=O)NC1=C(Nc2ccc(N(C)C)cc2)C(=O)c2ccccc2C1=O	?	1.6µM*	?	116*	?	46*
O=C(CCc1ccccc1)NNC(=O)c1ccccc1F	-1%	/	27%	-11	/	-4
CCOC(=O)CSc1nc2ccc(N3CCOCC3)cc2c(=O)n1Cc1ccc2c(c1)OCO2	/	/	12µM*	25	/	13
O=C1NC2c3c(I)sc(I)c3C(=O)C2O1 (stereo not drawn)	/	13µM*	/	/	?	/
OCC[C@@H]1C[C@H](O)[C@@H](O)[C@@]2(OCCc3ccccc32)O1	46%	/	4%	-3	/	-2
COc1ccc(S(=O)(=O)N(C)C2CCS(=O)(=O)C2)cc1OC (stereo not drawn)	18%	10%	16%	4	-7%	-5
O=C(N/N=C/c1c(O)n(C2CC2)c(=S)[nH]c1=O)c1ccccc1O	?	?	-13%	26	-9%	25*
CC(=O)N/C(=C\c1ccccc1)C(=O)NC(C)C(=O)O (stereo not drawn)	-26%	18%	-16%	-9	0%	-1
CCOC(=O)N1CCN(C(=O)c2oc3ccc(S(=O)(=O)N4CCCCCC4)cc3c2C)CC1	?	?	12µM*	-4	-19%	2
COC(=O)c1c(-c2ccc(F)cc2)noc1N	4.7µM*	6%	25%	-7	-4%	0
O=C(N/N=C/c1ccsc1)c1ccccn1	482%	-26%[46.1 µM]	458%	70*	?	28*
CCc1nc(SCC(=O)Nc2cccc(C(F)(F)F)c2)c2c(=O)n(C)c(=O)n(C)c2n1	?	/	9.3µM*	-9	4%	-3
Cc1ccc(NC(=O)c2ccc(OC(=S)N3CCOCC3)cc2)cc1	-17%	-8%	21%	32	2%	21
Cc1ccc(S(=O)(=O)N2CCC3(CC2)OCCN3S(=O)(=O)c2c(C)cc(C)cc2C)cc1	?	?	10µM*	/	6%	/
O=C(CC1SC(=Nc2ccccc2)N(CCO)C1=O)Nc1ccccc1 (stereo not drawn)	-28%	?	?	3	?	-4
CCCCN(CC)CCCNC(=S)Nc1ccc2nc(N3CCN(CC)CC3)cc(C)c2c1	43%	?	2.9µM*	-8	3.5µM*	-7
C/C=C/C=C/C(=O)[C@@H]1[C@@H]([C@]2(C)OC(=O)C(C)=C2O)[C@H]2/C(=C(O)/C=C/C=C/C)C(=O)[C@]1(C)C(=O)C2(C)O (stereo partly drawn)	7.4µM*	/	-25%	1	/	-5
CCSc1nnc(Nc2ccc(C)cc2)s1	16%	?	56%	124*	11%	38*
COc1ccc(C2C(C(N)=O)=C(C)Nc3nc(CCCO)nn32)cc1 (stereo not drawn)	14%	?	8%	-8	?	-3
SMILES	Pf growth 96h	Lassa entry inh	Pf growth 48h	Shiga inhibitor	Marburg entry inh	Cycloheximide cs
COc1ccc(OC)c(CNC(=O)CCc2cn(C)c3ccccc23)c1	3.7µM*	/	8%	-7	/	-2
COc1cccc(Cn2nc(SC)c(S(=O)(=O)c3ccccc3)c2N(C(C)=O)C(C)=O)c1	/	?	/	/	-21%[46.1 µM]	/
O=C(O)CC12CC3CC(C1)CC(n1ncc(NCc4ccco4)c(Cl)c1=O)(C3)C2	2%	5%	?	-9	-1%[46.1 µM]	-3
COc1cc2c(cc1OC)CN(C(=O)c1cc(S(=O)(=O)N3CCOCC3)c(Cl)cc1Cl)CC2	5.2µM*	-22%[46.1 µM]	?	-2	-10%[46.1 µM]	3
CC1CCc2c(sc3ncnc(NS(=O)(=O)c4cccs4)c23)C1 (stereo not drawn)	-8%	19%	?	-7	18%[46.1 µM]	2
COCCCn1c(SCC(=O)Nc2ccc(C(=O)OC)cc2)nc2ccccc2c1=O	?	?	8.3µM*	-6	-18%	7
CCOc1ccc(CCNC(=O)c2ccc3nc(CC)c(CC)nc3c2)cc1	13µM*	?	-12%	15	/	0
CCOC(=O)C1=C(C)NC2=C(C(=O)CC(C)(C)C2)C1c1ccc(O)c(OCC)c1 (stereo not drawn)	-22%	/	?	4	/	11
CC(=O)c1ccc(NC(=O)CCS(=O)(=O)c2ccc3c(c2)n(C)c(=O)c(=O)n3C)cc1	9.3µM*	/	40%	-6	/	1
CN(C(=O)NC1CCCCC1)c1ccccc1	3%	4%	-1%	-11	27%	-3
O=c1oc(-c2cccc(C(F)(F)F)c2)nn1-c1ccc(C(F)(F)F)cn1	?	-2%	?	4	-25%[14.2 µM]	5
O=C(CCc1nc2ccccc2c(=O)[nH]1)Nc1ccc(F)cc1	21%	29%	24%	-33	-21%	-1
O=c1c(Cl)c(NCCCO)cnn1-c1nc2ccccc2[nH]1	463%	?	348%	137*	?	84*
CCCCn1c(-c2cccs2)nc2oc3ccccc3c(=O)c2c1=O	?	15%	?	-9	?	-2
COc1cc(SC)ccc1C(=O)OCC(=O)NCCNC(=O)COC(=O)c1ccc(SC)cc1OC	-8%	?	17%	-12	5%[46.1 µM]	-3
Cc1ccc(OCCCC(=O)Nc2cc(S(=O)(=O)N3CCOCC3)ccc2N2CCOCC2)cc1	-30%	-11%	10µM*	/	-17%	/
Cc1ccc(OC(C)C(=O)Nc2nonc2-c2ccc(Br)cc2)cc1C (stereo not drawn)	/	15%[46.1 µM]	/	/	2%[46.1 µM]	/
COC(=O)c1ccc(C(=O)OC)c(NC(=O)C(C)C)c1	248%	-26%[46.1 µM]	10%	-10	13%[46.1 µM]	-3
CCOc1ccc(S(=O)(=O)N2CCOCC2)cc1NC(=O)CSCc1ccc(C)cc1	?	/	9.3µM*	/	/	/
CCN1CCN(c2nnc(-n3cccc3C(=O)NCc3ccccc3OC)s2)CC1	/	-17%[46.1 µM]	/	/	/	/
CN(C)S(=O)(=O)c1ccc(Cl)c(C(=O)NC2CCN(Cc3ccccc3)C2)c1 (stereo not drawn)	-2%	2%	6%	-14	-23%[46.1 µM]	-3
O=S(=O)(CC(CN1CCCCC1)N1CCCCC1)c1ccccc1 (stereo not drawn)	?	/	-80%	54	/	27*
COc1ccc2c(/C=N/Nc3ccc(C(=O)O)cc3)c[nH]c2c1	44%	-7%[46.1 µM]	75%	133*	?	47*
COc1ccc(-c2cc(=O)c3cc(C)ccc3[nH]2)cc1	?	18%	24%	53*	7%	35*
CCC1Sc2ccc(S(=O)(=O)CCC(=O)Nc3ccc(NC(C)=O)cc3)cc2NC1=O (stereo not drawn)	6.6µM*	9%[46.1 µM]	29%	-2	?	7
Cc1nc(N)sc1N=Nc1ccc(F)cc1	?	?	/	62*	?	49*

Screening results: PubChem BioAssay, National Center for Advancing Translational Sciences (NCATS)
